Test results reported in PubChem BioAssay (NCATS).
Several values for one entry are separate records, joined by “and”; a condition that tells them apart may be missing. Identical values can stand only once. Inconclusive results are not listed. The source holds several records for some structures; these can differ, active in one and inactive in another. A number with no mark means an inactive call. Activity calls are given as the source filed them. Calls come from the whole dose curve; as a rule, active = well fitted inhibition curve with a large enough effect; inconclusive = small, poorly fitted or top-dose-only effect; inactive = flat fitted curve, though single readings scatter.

Columns and labels:
CRL-7250 = normal cell line; assay: Cytotoxic Profiling of Annotated Libraries Using Quantitative High-Throughput Screening (AID 1296008); settings: Five cell lines viability, CellTiter-Glo ATP luminescence, 48-72 h; max response: active compounds read low
Method in brief: (§1)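 Cytotoxicity was measured as CellTiter-Glo ATP luminescence, read after 10 min at room temperature. Compound treatment of the cells lasted 48 or 72 hr at 37 degrees Celsius in a qHTS format.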

HEK293 = assay: as above; settings: Five cell lines viability, CellTiter-Glo ATP luminescence, 48-72 h; max response: active compounds read low
Method in brief: as §1

HaCat [1] = assay: as above; settings: Five cell lines viability, CellTiter-Glo ATP luminescence, 48-72 h; max response: active compounds read low
Method in brief: as §1

KB-3-1 = assay: as above; settings: Five cell lines viability, CellTiter-Glo ATP luminescence, 48-72 h; max response: active compounds read low
Method in brief: as §1

NIH3T3 = assay: as above; settings: Five cell lines viability, CellTiter-Glo ATP luminescence, 48-72 h; max response: active compounds read low
Method in brief: as §1

HACAT [2] = assay: qHTS assay to identify novel small-molecules to repurpose for Merkel cell carcinoma treatment (AID 1296009); settings: MCC and control cell lines, CellTiter-Glo viability, 72 h; series mostly up to 44.8 µM
Method in brief: (§2)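 After compound transfer in DMSO, plates were kept 72 hr at 37 degree celsius. Luminescent ATP signal from CellTiter-Glo served as viability measure, normalized against DMSO and no-cell controls.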

HEK293T = assay: as above; settings: MCC and control cell lines, CellTiter-Glo viability, 72 h; at 44.8 µM (top of the series) unless noted
Method in brief: as §2

MCC-13 = assay: as above; settings: MCC and control cell lines, CellTiter-Glo viability, 72 h; series mostly up to 46 µM
Method in brief: as §2

MCC-26 = assay: as above; settings: MCC and control cell lines, CellTiter-Glo viability, 72 h; series mostly up to 46 µM
Method in brief: as §2

MKL-1 = assay: as above; settings: MCC and control cell lines, CellTiter-Glo viability, 72 h; series mostly up to 46 µM
Method in brief: as §2
% is set by controls: 0 for no effect and ±100 for the full control effect; potency is the fitted concentration of half-maximal effect.
Note: nearly all actives have a fitted effect of over 60% in size.

## Cc1c(C)n(Cc2ccc(-c3ccccc3C(=O)O)cc2)c2ccc(C(=O)N[C@@H](C)c3ccc([N+](=O)[O-])cc3)cc12
CRL-7250
  max response: 0.704%
  outcome: inactive
HEK293
  max response: -2.51%
  outcome: inactive
HaCat [1]
  max response: -4.97%
  outcome: inactive
KB-3-1
  max response: 0.427% and 0.798%
NIH3T3
  max response: -3.87% and -3.64%
HACAT [2]
  Potency: inactive
HEK293T
  outcome: inactive
MCC-13
  Potency: inactive
MCC-26
  Potency: inactive
MKL-1
  Potency: 0.372 µM (active)

## CC(O)C1C(=O)N2C(C(=O)O)=C(SC3CNC(C(=O)N(C)C)C3)C(C)C12 (configuration not stated)
CRL-7250
  max response: -9.97% and 0.421%
HEK293
  max response: -5.51% and 0.11%
HaCat [1]
  max response: 0.187%
  outcome: inactive
KB-3-1
  max response: 5.3%
  outcome: inactive
NIH3T3
  max response: 0.991% and 3.69%
HACAT [2]
  Potency: inactive
MCC-13
  Potency: inactive
MKL-1
  Potency: inactive

## CNC(=O)c1ccc(N2C(=S)N(c3cnc(C#N)c(C(F)(F)F)c3)C(=O)C23CCC3)cc1F
CRL-7250
  max response: -2.94%
  outcome: inactive
HaCat [1]
  max response: -2.38% and -0.362%
KB-3-1
  max response: -8.3%
  outcome: inactive
NIH3T3
  max response: 0.376%
  outcome: inactive
HEK293T
  outcome: inactive

## CC1COC2(CCN(c3nc(=O)c4cc(C(F)(F)F)cc([N+](=O)[O-])c4s3)CC2)O1 (configuration not stated)
CRL-7250
  outcome: inactive
HEK293
  max response: 2.26%
  outcome: inactive
HaCat [1]
  max response: 0.136%
KB-3-1
  max response: 8.43% and -3.92%
NIH3T3
  outcome: inactive
HEK293T
  outcome: inactive
MCC-13
  Potency: inactive
MCC-26
  Potency: inactive
MKL-1
  Potency: inactive

## N#CCNC(=O)c1ccc(-c2ccnc(Nc3ccc(N4CCOCC4)cc3)n2)cc1
CRL-7250
  Potency: 7.43 µM (active) and 6.51 µM (active)
HEK293
  Potency: 18.7 µM (active) and 23.1 µM (active)
HaCat [1]
  Potency: 13 µM (active)
  max response: -43.7%
KB-3-1
  Potency: 11.8 µM (active) and 18.4 µM (active)
NIH3T3
  Potency: 5.26 µM (active) and 4.11 µM (active)

## O=C(CCCCCCC(=O)Nc1ccc([C@H]2O[C@@H](CSc3nc(-c4ccccc4)c(-c4ccccc4)o3)C[C@@H](c3ccc(CO)cc3)O2)cc1)NO
CRL-7250
  Potency: 18.7 µM (active)
  max response: -17.1%
HEK293
  Potency: 14.8 µM (active) and 18.4 µM (active)
HaCat [1]
  Potency: 20.9 µM (active)
  outcome: inactive
KB-3-1
  Potency: 11.8 µM (active)
NIH3T3
  max response: -17.5%
HACAT [2]
  Potency: inactive
MCC-26
  Potency: 23.5 µM (active)
MKL-1
  Potency: 8.33 µM (active)

## COc1cccc(Nc2c(C(N)=O)cnc3c(C)cc(S(=O)(=O)c4cccc(C(=O)N(C)C)c4)cc23)c1
CRL-7250
  max response: -20.3%
  outcome: inactive
HEK293
  Potency: 12.9 µM (active)
HaCat [1]
  max response: 2.69%
KB-3-1
  max response: -2.62% and -18.7%
NIH3T3
  max response: -0.878%
MCC-13
  Potency: inactive
MKL-1
  Potency: inactive

## CN(C)c1nc(Cc2ccc(NC(=O)c3ccc4ccccc4c3)cc2)nc(Cl)c1CC(=O)O
CRL-7250
  max response: 0.957% and -5.82%
HEK293
  max response: -6.45%
  outcome: inactive
HaCat [1]
  max response: 3.96%
  outcome: inactive
KB-3-1
  outcome: inactive
NIH3T3
  max response: 2.84% and 3.57%
HACAT [2]
  Potency: inactive
HEK293T
  outcome: inactive
MCC-13
  Potency: inactive
MKL-1
  Potency: inactive

## CCNC(=O)Nc1ccc2ncc(Nc3ccc(C)cc3)nc2n1
CRL-7250
  max response: -2.45%
  outcome: inactive
HEK293
  max response: 1.18% and 1.8%
HaCat [1]
  max response: -7.35% and 2.38%
KB-3-1
  max response: -0.0839%
  outcome: inactive
NIH3T3
  max response: 4.76% and -10.1%
MCC-13
  Potency: inactive

## COc1cc(-c2nn(C3CCC(N4CCN(C(C)=O)CC4)CC3)c3ncnc(N)c23)ccc1NC(=O)c1cc2ccccc2n1C (configuration not stated)
CRL-7250
  max response: -38.4%
HEK293
  max response: -12.7%
HaCat [1]
  Potency: 3.66 µM (active)
  max response: -22.8%
KB-3-1
  Potency: 20.6 µM (active)
  max response: -0.49%
NIH3T3
  max response: -32.1% and -29.8%
MKL-1
  Potency: 3.72 µM (active)

## Cn1c(CNc2ccc(C(=N)N)cc2)nc2cc(C(=O)N(CCC(=O)O)c3ccccn3)ccc21
CRL-7250
  Potency: 7.24 µM (active)
  max response: -5.55%
HEK293
  max response: -4.52%
HaCat [1]
  max response: -0.657% and -2.49%
KB-3-1
  max response: -2.52%
  outcome: inactive
NIH3T3
  outcome: inactive
MCC-13
  Potency: inactive
MCC-26
  Potency: inactive
MKL-1
  Potency: inactive

## CCc1cc2c(cc1N1CCC(N3CCOCC3)CC1)C(C)(C)c1[nH]c3cc(C#N)ccc3c1C2=O
CRL-7250
  max response: -36.8% and 0.704%
HEK293
  Potency: 3.17 µM (active)
  max response: -78.7%
HaCat [1]
  max response: -16.1% and -0.553%
KB-3-1
  max response: -32% and 1.82%
NIH3T3
  max response: -45.1% and -2.9%
MCC-13
  Potency: inactive
MCC-26
  Potency: inactive
MKL-1
  Potency: inactive

## Cc1ccc2nc(NC(=O)CSc3nc4c(c(=O)n3-c3ccccc3)SCC4)sc2c1
CRL-7250
  Potency: 13.2 µM (active)
  max response: 3.83%
HEK293
  outcome: inactive
HaCat [1]
  max response: 3.94%
KB-3-1
  Potency: 9.35 µM (active)
  max response: -10.5%
NIH3T3
  max response: -19.8%
HEK293T
  outcome: inactive
MCC-13
  Potency: inactive
MCC-26
  Potency: inactive
MKL-1
  Potency: inactive
